# Screening data (PubChem)
# The list is not random: actives were taken first. Their share in the collection is about 1.7%.
# BJeLR viability: BJeLR cell viability loss | BJeLR (HRASV12) viability, CellTiter-Glo ATP luminescence, 48 h | inhibition, % (no concentration beside the values) | 300,000 tested, 0.17% active | AID 1554; in the data active = inhibition above about 50%
# MazF activator: increases E. coli MazEF RNase cleavage of RNA | activation, % at 20 µM | FAM/BHQ RNA-DNA oligo cleavage fluorescence, 5 h | AID 504720 | P0AE70 | 350,000 tested, 0.32% active; in the data active = activation above about 50%
# Target sequence (P0AE70 whole entry, looked up): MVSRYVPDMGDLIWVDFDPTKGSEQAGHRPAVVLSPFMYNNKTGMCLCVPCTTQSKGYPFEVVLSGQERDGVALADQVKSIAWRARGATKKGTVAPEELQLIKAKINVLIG
# PfHsp40 rescue: compounds rescuing yeast from Plasmodium falciparum HSP40 toxicity; S. cerevisiae expressing PfHsp40, growth rescue, ATP luminescence; growth rescue, % at 12.5 µM; 340,000 tested, 0.68% active; in the data active = growth rescue above about 28%, passing the limit was not always enough;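 note: yeast W303a lacking pdr1 and pdr3 grown in galactose medium; growth measured after three days at 30 °C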
# VHR inh abs: blocks human VHR1 dual specificity phosphatase; inhibition, % at 13.3 µM; 290,000 tested, 0.52% active; AID 1654; recombinant VHR phosphatase, pNPP absorbance; P51452; in the data active = inhibition above about 50%
# Target sequence (P51452 whole entry, looked up): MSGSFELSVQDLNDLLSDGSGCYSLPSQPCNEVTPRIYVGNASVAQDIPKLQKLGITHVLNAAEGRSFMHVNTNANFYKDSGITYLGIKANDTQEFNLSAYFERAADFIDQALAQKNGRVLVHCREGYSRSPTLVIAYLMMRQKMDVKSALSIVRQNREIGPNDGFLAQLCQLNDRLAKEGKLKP
# 3CLpro inhibitor: SARS-CoV 3CLpro protease inhibition; P0C6X7; recombinant SARS-CoV 3CLpro, quenched FRET peptide cleavage; inhibition, % at 6 µM; 290,000 tested, 0.14% active; AID 1706; in the data active = inhibition above about 12%
# BH1578 lux ind: inducers of Vibrio cholerae quorum light production without autoinducers. activation, % at 18.7 µM. V. cholerae BH1578 lux reporter, luminescence, 6 h. 350,000 tested, 0.16% active; in the data active = activation mostly above about 9.7%, no sharp cut-off
# * hit, by the source's call; i = inactive; . = no result shown.
SMILES,BJeLR viability,MazF activator,PfHsp40 rescue,VHR inh abs,3CLpro inhibitor,BH1578 lux ind
CCc1ccc(S(=O)(=O)/N=C2/C=C(Sc3ncn[nH]3)C(=O)c3ccccc32)cc1,.,-9,179*,55*,7,0
CSc1ncccc1C(=O)NCC1CCCCC1,5,7,1,51*,-1,i
COc1ccc(C(=O)Nc2ccc(OCC(=O)N3CCOCC3)cc2)c(OC)c1OC,1,10,0,57*,-2,0
CCN(Cc1ccc(Br)s1)C(=O)CSc1nnc(C2CC2)n1C1CC1,.,-3,.,.,.,-4
N#C/C(=C\c1cccc(O)c1)C(=O)N1CCCCC1,-5,7,-1,31,2,i
Oc1ccccc1-[n+]1c(-c2ccccc2)cc(-c2ccccc2)c(O)c1-c1ccccc1,-2,-10,42*,.,.,-1
CSc1ccc(OC2(C)CCN(Cc3ccc4c(c3)OCCO4)C2)cc1 (configuration not stated),.,.,.,.,.,-6
COc1cc2c(c(OC)c1OC)-c1ccc(OC)c(=O)cc1[C@@H](NC(C)=O)CC2,24,5,-1,21,8,i
O=C(CCl)NN=C(c1ccccc1)c1ccccc1,-10,59*,-1,13,10,i
O=C(NC(Nc1ncc(S(=O)(=O)c2ccc([N+](=O)[O-])cc2)s1)(C(F)(F)F)C(F)(F)F)c1ccc(Cl)cc1,70*,9,0,15,-5,0
O=C(CNC(=O)C(c1ccccc1)c1ccccc1)N/N=C/c1cccnc1,14,6,-1,10,-4,-1
CN[C@H]1CCc2cc(OC)c(OC)c(OC)c2-c2ccc(N(C)CC(OC)OC)c(=O)cc21,53*,-1,1,22,-1,i
Cc1c(N=Cc2c(O)n(CCc3ccccc3)c(=O)[nH]c2=O)c(=O)n(-c2ccccc2)n1C,-10,8,-1,-5,-4,.
COc1ccc2nc(NN=C(C)c3ccccn3)cc(C)c2c1,.,2,784*,.,.,i
CC(C)CC(NC(N)=O)C(=O)Nc1ccc(Cl)c(Cl)c1 (configuration not stated),6,10,1,51*,3,0
O=C(Nc1cccc([N+](=O)[O-])c1)C1CC(=O)N(C2CCCCC2)C1 (configuration not stated),-5,3,-1,-13,0,-1
Cc1cccc(C(=O)NC(=S)NNC(=O)c2ccc(Cl)cc2)c1,1,5,75*,-2,-1,0
CCc1cc(=O)oc2cc(C)cc(OC(C)C(=O)NCCCN3CCCC3=O)c12 (configuration not stated),4,-3,0,12,-1,-1
O=S(=O)(Nc1nc2ccccc2nc1N1CCN(c2ccccn2)CC1)c1ccc(Cl)cc1,.,-660,142*,-4,2,3
CCOC(=O)c1c(C)[nH]c(N=Nc2cccc(OC)c2)c1C,-3,-4,77*,29,6,i
COc1ccc(NC(=O)c2ccc(N3C(=O)C4CC=C(Cl)CC4C3=O)cc2)cc1 (configuration not stated),10,-31,0,56*,2,-1
Cc1cc(NCc2ccccn2)n2nc(C)c(-c3ccc(Cl)cc3)c2n1,2,-1,8,20,-1,7
O=C(N/N=C/c1ccccc1O)c1cccc2ccccc12,4,2,32*,20,8,0
CCOc1ccc(NS(=O)(=O)c2cccc(C(=O)NCC3(N(C)C)CCCCC3)c2)cc1,.,3,-1,.,.,i
COc1ccc(CN(CCC(c2ccccc2)c2ccc(OC(C)C)cc2)C(=O)CCl)cc1OC (configuration not stated),68*,-3,5,-8,5,i
SMILES,BJeLR viability,MazF activator,PfHsp40 rescue,VHR inh abs,3CLpro inhibitor,BH1578 lux ind
CCN1CCN(C(=S)c2ccc(Br)cc2)CC1,6,0,0,52*,-5,1
CC(=O)NN1C(=O)c2ccc3c4c(ccc(c24)C1=O)C(=O)N(NC(C)=O)C3=O,24,69*,0,25,1,2
CN(C)CCNc1oc(-c2cccc(Cl)c2)nc1C#N,3,5,0,51*,0,i
NC(=S)NN=Cc1nccc2ccccc12,.,9,94*,.,.,i
N#Cc1ccc(OCC(=O)Nc2cc(S(=O)(=O)N3CCOCC3)ccc2N2CCCC2)cc1,.,-1,.,.,.,.
CC(c1ccccc1)n1c(N2CCNCC2)nc2c1c(=O)[nH]c(=O)n2C (configuration not stated),6,11,-1,56*,2,-1
CCC(Cc1ccccc1)NC(=O)c1cc(S(=O)(=O)N2CCCCC2)c[nH]1 (configuration not stated),13,11,2,10,-5,0
COC(=O)/C(C#N)=C/N(C)C,-9,10,-1,1,1,-1
CCn1c(SCC(=O)Nc2nc(-c3ccc(C)cc3)cs2)nnc1-c1ccccc1,-7,3,0,30,-1,-3
COc1ccc2c(N)c(C(=O)NN)[nH]c2c1,4,12,-2,4,3,1
COc1cccc(CNc2ncnc3ccc(-c4c(C)noc4C)cc23)c1,.,5,33*,.,.,i
CCN1C(=O)C(NC(C)=O)c2cc(Br)ccc21 (configuration not stated),-6,1,-1,20,-5,0
COc1ccc(NC(=O)N(C)C[C@H]2OCCCC[C@H](C)Oc3ccc(NC(=O)Nc4ccc5c(c4)OCO5)cc3C(=O)N([C@@H](C)CO)C[C@@H]2C)cc1,.,-4,.,.,.,0
CC1(C(=O)Nc2cccc3c2CCCC3)CCN1C(=O)CCC1CCCC1 (configuration not stated),.,.,.,.,.,i
CCN(CC)c1ccc(NC(=O)Cn2c(C(C)NC(=O)c3ccccc3)nc3ccccc32)cc1 (configuration not stated),3,-2,-1,55*,-3,i
O=C(CSc1nnc(-c2ccccc2Cl)o1)N1CCCCC1,3,5,1,2,1,0
COc1cc2c(ccc3cc(OC)c(OC)c(O)c32)cc1O,3,6,3,53*,.,0
Cc1cccc(N2CCN(C(=O)c3cc(COc4ccc(F)c(F)c4)on3)CC2)n1,-7,-4,-1,51*,-5,0
CCOc1ccc(S(=O)(=O)n2ccnc2C)cc1,-6,.,.,-12,3,.
COCOc1ccc(-c2ncc(OC)nc2NC(=O)c2cc(C)oc2C)cc1,.,.,.,.,.,i
COc1ccc([C@@H]2Sc3ccccc3NC(=O)[C@@H]2O)cc1,-4,3,1,.,.,0
O=C(Nc1cccc(C(=O)O)c1)/C(=C\c1ccccc1Cl)NC(=O)c1ccco1,5,-3,0,14,-6,4
O=C(Cc1cccs1)Nc1ccc(N2CCOCC2)cc1,2,8,35*,-17,-4,0
C/C(=N\NC(=S)NCCc1ccccc1)c1cccc(Br)c1,8,-7,-1,21,-2,-1
O=C(NCc1ccccn1)C(=O)NCC1OCCN1S(=O)(=O)c1ccc(Br)cc1 (configuration not stated),5,-2,0,18,-2,0
O=C(Nc1cc(F)cc(F)c1)c1ccc(NCCc2ccccc2)c([N+](=O)[O-])c1,-5,552*,0,29,1,-1
O=c1c([N+](=O)[O-])cccn1Cc1cccc(Br)c1,1,0,0,-9,-4,46*
C[C@@H](O)CNC(=O)c1[nH]cnc1C(=O)N[C@H](C)c1ccccc1,.,9,.,.,.,-1
O=[N+]([O-])c1ccccc1-c1cc(-c2ccccc2O)n[nH]1,1,9,49*,-7,2,-1
